The text below walks through data of PubChem BioAssay (NCATS).

Structures are written as SMILES. Inconclusive results are not listed. A call without a number means that no potency is given here. Calls of active or inactive are those of the source. The call rests on the fitted dose curve; in most records, active means well fitted inhibition curve with a large enough effect; inconclusive means small, poorly fitted or top-dose-only effect; inactive means no such curve, though single readings can be large or run the other way. Numbered stars: 1 amine (or outer) side, 2 acyl side, 3 side chain; on linkers, the order of the positions; unused ones are H or OH. Bridge positions count the residues as written; N and C are the ends. Square brackets hold non-standard residues; d marks the D form. Peptide text beside a SMILES is read from it. * marks the point of attachment. ξ: configuration not given here. Phe(3R-OH) = O=C([C@@H](N[*:1])[C@H](O[*:3])c1ccccc1)[*:2]; NMeTrp(4-OMe) = CN[C@@H](Cc1c[nH]c2cccc(OC)c12)C(=O)O; X4 = O=C(C1CC2(c3ccc(O)cc3)c3ccccc3NC2N1[*:1])[*:2]; ξThr(3R)(O-yl) = C[C@@H](O[*:3])C(N[*:1])C(=O)[*:2]; NMeThr(3ξ) = CN[C@H](C(=O)O)C(C)O; ξW = NC(Cc1c[nH]c2ccccc12)C(=O)O; NMeL = CN[C@@H](CC(C)C)C(=O)O; NMeV = CN[C@H](C(=O)O)C(C)C; ξIle = CC[C@H](C)C(N)C(=O)O; ξY = NC(Cc1ccc(O)cc1)C(=O)O; Octanoyl = CCCCCCCC(=O)*; ξV = CC(C)C(N)C(=O)O
Potency means the concentration at half of the fitted maximal effect.

This assay can be described thus: qHTS for inhibitors of ER calcium dysfunction: SERCaMP assay screened against the NCATS CANVASS Library (AID 1347393). Further: nearly all actives have a fitted effect of over 40% in size. The conditions noted are these: SH-SY5Y GLuc-SERCaMP (Gaussia luciferase released on ER calcium loss) secretion, thapsigargin, luminescence; series mostly up to 76.6 µM. The source says: Natural products and their derivatives continue to be wellsprings of nascent therapeutic potential. However, many laboratories have limited resources for biological evaluation, leaving their previously isolated or synthesized compounds largely or completely untested. To address this issue, the Canvass library of natural products was assembled (https://tripod.nih.gov/canvass), in collaboration with academic and industry researchers, for quantitative high-throughput screening (qHTS) across a diverse set of cell-based and biochemical assays. The pure (>85% purity by liquid chromatography/mass spectrometry [LC/MS]) Canvass library of 346 natural products were submitted by 45 academic laboratories and companies around the world. We collected pure natural products to circumvent deconvolution and structure elucidation due to time and resource limitations. The library was formatted into 1536-well plates and evaluated in 50 qHTS (in an 11-pnt concentration series) bioassays with broad scope of disease-relevant mechanisms. The resulting data set from 50 different assays was then systematically analyzed to identify overall trends and specific natural products with interesting biological activities. Reported herein are the results of each individual qHTS and their corresponding assay protocol. The SERCaMP assay detects ER calcium dysfunction. A Gaussia luciferase-based reporter protein (GLuc-SERCaMP) is expressed in SH-SY5Y cells and secreted in response to ER calcium depletion. Small molecules that stabilize ER calcium inhibit GLuc-SERCaMP release. National Center for Advancing Translational Sciences (NCAwsTS), Rockville, MD National Institute of Health (NIH), Bethesda, Maryland
SERCaMP assay protocol: 1. In a white-solid bottom 1536-well tissue culture plate (Corning 7494), 5 uL of SH-SY5Y-GLuc SERCaMP MJH297 derived (MP_G) cells were dispensed using a Multidrop Combi (Thermo Fisher Scientific) at a final concentration of 1000 cells / well. 2. The assay plates were incubated for 4 hours at 37C, 5% CO2, 95% humidity to acclimate and attach. 3. […] of compounds (in DMSO; columns 5-48), and positive control Bromocriptine (10 mM; 1:2 dilution; 16-points; n = 2; column 2, rows 1-32) were pin transferred into the assay plates using the Kalypsis pin tool (Wako USA) equipped with a 1536-well pin heads. This yields a final CANVASS compound concentration of 0.001 - 38.2 uM. 4. The assay plates were incubated for 16 hours at 37C, 5% CO2, 95% humidity. 5. After compound treatment, 1 uL per well of (6x) 600 nM Thapsigargin into column 1, rows 17 - 32; column 2, rows 1 - 32; columns 4 - 48, rows 1 - 32 using the BioRAPTR liquid dispenser. As a control 1 uL of (1x) Media was dispensed into column 1, rows 1 - 16; and into column 3, rows 1 - 32. 6. The assay plates were incubated for 4 hours at 37C, 5% CO2, 95% humidity. 7. After 4 hours, 1 uL of (7x) substrate Coelenterazine (diluted 1:200 in Pierce Glow Assay buffer) was dispensed into columns 1 - 48, rows 1 - 32. 8. The plates were centrifuged for 5 seconds at 1000 rpm. 9. Luminescence signal was obtained via the ViewLux plate reader (Perkin Elmer) using the clear emission filter and 1x binning, 5 seconds exposure settings.
A general note: qHTS replaces the single test concentration by a dilution series.
Regarding `CC(=O)[C@@H]1[C@@H](O)C[C@H]2[C@]3(C)CC[C@H]4C(C)(C)CCC[C@]4(CO)[C@H]3C[C@H]3OC(=O)[C@@H]1[C@@]32C`, the Potency was 38.4 µM (active).

For the compound `C=C[C@]1(C)CC[C@@H]([C@H](C)C(=O)OCC)O1`, the Potency entry is “inactive”.

`CCCCCCCC(=O)N[C@@H](CC(C)C)C(=O)N[C@H](C=O)CCC(=O)O` (Octanoyl-Leu-Glu-aldehyde): the Potency result was “inactive”.

On to `C=C(C)CC[C@H](Cc1c(O)cc(O)c2c1O[C@H](c1ccc(O)cc1O)CC2=O)C(=C)C`, for which the Potency is 30.5 µM (active).

Turning to `CC1(C)C=Cc2c(ccc3c2OC[C@@H](c2ccc(O)cc2O)C3)O1`, the Potency is 30.5 µM (active).

`CNc1ccc(Cl)cc1C(=O)OC[C@]1(C)[C@H]2CC[C@]3(C)[C@@H](C[C@@H](OC)[C@H](C)[C@H]3C3=C(O)C(=O)OC3O)[C@]2(C)CC[C@H]1O` (stereo not given in full): the Potency entry is “inactive”.

Turning to `Cc1cc(O)cc2oc(C[C@H](C)O)cc(=O)c12`, the Potency result was “inactive”.

`C[C@@H]1C[C@H]2C[C@]3(CCCCN3C)[C@@H]3C[C@H]2[C@H](C1)N(C)C3`: the Potency is 30.5 µM (active).

Consider `O=C(O)CC1OCc2c(O)cccc21` (stereo not given), for which the Potency result was “inactive”.

On to `O=C(O)Cc1c[nH]c2ccccc12`, for which the Potency result was “inactive”.

In the case of `COc1c(O)cc2oc(-c3ccccc3)cc(=O)c2c1O`, the Potency was 34.3 µM (active).

For `C=C1C[C@@]23C=CC(=O)[C@@](C)(CCCC(C)C(=O)O)[C@@H]2C[C@@H]1CC3` (stereo not given in full), the Potency entry is “inactive”.

With `Oc1ccc(C2c3c(O)cc(O)cc3[C@@H]3C(c4ccc(O)cc4)c4c(O)cc(O)cc4[C@H]23)cc1` (stereo not given in full), the Potency result was “inactive”.

Take `CCCCCCCCCCCCCCCC(=O)OC/C=C(\C)CCCC(C)CC(C)C(C)C` (stereo not given): the Potency entry is “inactive”.

Turning to `C/C=C1/CC[C@@H]2c3[nH]c4ccccc4c3CCN2C1`, the Potency is 19.3 µM (active).

For the compound `C=C1C(=O)O[C@H]2C[C@H](C)[C@@H]3CC(=O)C(C)=C3[C@H](O)[C@H]12`, the Potency is 1.72 µM (active).

As to `CC(C)=CCC[C@@H](C)[C@@H]1CC[C@@]2(C)C[C@H]3C(C)=CC(=O)[C@@H]3/C(C=O)=C\C[C@H]12`, the Potency result is “inactive”.

As for `C=C(C)C(=O)O[C@H]1C[C@H](C)[C@@H](OC(C)=O)CC[C@@]2(C)O[C@@H]2[C@H]2OC(=O)C(COC(C)=O)=C12`, the Potency is 0.86 µM (active).

With `COC1C(O)C(OC(N)=O)C(Oc2ccc3c(O)c(NC(=O)c4ccc(O)c(CC=C(C)C)c4)c(=O)oc3c2C)OC1(C)C` (stereo not given), the Potency is 27.2 µM (active).

As to `C[C@@]12CCC[C@@](C)(C(=O)O)[C@H]1C[C@@H](O)[C@]13C[C@H]4C[C@H](O[C@@]4(C)C1)[C@@H]23`, the Potency entry was “inactive”.

As to `CN1CC[C@]2(c3cccc4c3N[C@@H]3N(C)CC[C@]43[C@@]34CCN(C)[C@@H]3Nc3c([C@]56CCN(C)[C@H]5Nc5ccccc56)cccc34)c3ccccc3N[C@H]12`, the Potency entry was “inactive”.

On to `C/C1=C/[C@@H](C)[C@H](O)C/C=C/CC/C=C/C(=O)O[C@@H]1[C@H](C)C(=O)/C=C/CC1CC(=O)NC(=O)C1`, for which the Potency is 4.31 µM (active).

As for `CC[C@H](C)[C@H](NC(=O)C(Cc1ccc(O)cc1)NC(=O)C(Cc1c[nH]c2ccccc12)NC(=O)[C@H](C)N)C(=O)N1C(C(=O)NC(Cc2ccc(O)cc2)C(=O)O)CC2(c3ccc(O)cc3)c3ccccc3NC12` (stereo not given in full) (H-A[ξW][ξY]I[X4][ξY]-OH), the Potency result is “inactive”.

`C[C@@H]1C(=O)[C@]23CC[C@H]1C[C@]21O[C@H]2C(C)(C)C=CC(=O)[C@]23COC1=O`: the Potency result was “inactive”.

As for `O=C1c2c(O)cc(O)cc2O[C@@H](c2ccc(O)cc2)[C@@H]1c1c(O)cc(O)c2c(=O)cc(-c3ccc(O)c(O)c3)oc12`, the Potency result is “inactive”.

For `C=C1[C@H]2CC[C@@]3(C=CC(=O)[C@@](C)(CCC(=O)Nc4c(O)ccc(C(=O)O)c4O)C3C2)[C@H]1O` (stereo not given in full), the Potency result was “inactive”.

On to `C[C@@H](O)[C@H]1OC(=O)C=C2[C@]3(C)[C@H]4[C@H](OC(=O)[C@@]4(C)[C@@H](O)[C@H]4O[C@H]43)[C@H]3O[C@@]231`, for which the Potency entry is “inactive”.

Consider `Oc1ccc(/C=C2/c3cc(O)cc(O)c3C(c3ccc(O)cc3)[C@H]2c2cc(O)cc(O)c2)cc1` (stereo not given in full), for which the Potency entry is “inactive”.

On to `C[C@]12CC[C@]3(C1)[C@H](CC2=O)CC(OC(=O)c1ccccc1)[C@H]1[C@@](CO)(C(=O)O)CCC[C@@]13C` (stereo not given in full), for which the Potency result is “inactive”.

Turning to `CC[C@H](C)C(NC(=O)[C@@H](NC)C(C)C)C(=O)NC1C(=O)N(C)[C@@H](C(C)O)C(=O)N[C@@H](C(C)C)C(=O)N(C)[C@@H](CC(C)C)C(=O)NC(C(C)C)C(=O)N(C)[C@@H](C(C)C)C(=O)N(C)[C@@H](Cc2c[nH]c3cccc(OC)c23)C(=O)N[C@@H](C(C)C)C(=O)N[C@@H]([C@H](O)c2ccccc2)C(=O)N[C@@H](C(C)C)C(=O)O[C@@H]1C` (stereo partly drawn) (H-[NMeV][ξIle][ξThr(3R)(O-yl)][NMeThr(3ξ)]V[NMeL][ξV][NMeV][NMeTrp(4-OMe)]V[Phe(3R-OH)]V; ester 3-C), the Potency is 27.2 µM (active).

For `CN1C(=O)[C@]23SS[C@@]1(C)C(=O)N2[C@H]1Nc2ccccc2[C@]1(c1c[nH]c2ccccc12)[C@@H]3O`, the Potency result is “inactive”.

With `CCC1=C2CCCN3C(=O)O[C@H]([C@H]1OC(C)=O)[C@H]23`, the Potency entry is “inactive”.

For the compound `C[C@@H]1O[C@H](c2c(O)cc(O)c3c(=O)cc(-c4ccc(O)cc4)oc23)[C@H](O)[C@H](O)[C@H]1O`, the Potency entry is “inactive”.

Regarding `CC(=O)NC[C@@H]1O[C@H](CC/C=C(C)/C(C)=C/C=O)[C@H](C)C[C@H]1O`, the Potency was 34.3 µM (active).

Take `O=C(O)[C@@]12CO[C@@]3(O)C4CCN(CC[C@H]31)[C@H]4c1c2[nH]c2ccccc12`: the Potency result is “inactive”.

Take `CC1(C)CCC[C@]2(C)[C@@H]1CC[C@@]13C[C@@H](CC[C@H]12)C(C)(O)C3` (stereo not given in full): the Potency result was “inactive”.

In the case of `CC(=O)O[C@H]1CC[C@@]2(C)C(CC[C@]3(C)C2CC=C2C4CC(C)(C)CC[C@]4(C)CC[C@]23C)C1(C)C` (stereo not given in full), the Potency entry was “inactive”.

`CC(O)/C=C/C1(O)C(C)(C)CC(O)CC1(C)O` (stereo not given): the Potency entry was “inactive”.

Regarding `C=C1C[C@@]23C=CC(=O)[C@@](C)(CCC(=O)Nc4c(O)ccc(C(=O)O)c4O)C2C[C@@H]1C(O)C3` (stereo not given in full), the Potency result is “inactive”.

Turning to `CN1CC[C@]2(c3cccc4c3N[C@@H]3N(C)CC[C@]43[C@@]34CCN(C)[C@@H]3Nc3ccccc34)c3ccccc3N[C@H]12`, the Potency result is “inactive”.
